Hits are enriched below; roughly 5.4% of the tested compounds scored in any of these assays.
Granule exo inh: lytic granule exocytosis inhibition; AID 651702; inhibition, % at 10 µM; actives 0.66% (n = 360,000); TALL-104 LAMP-1 surface exposure, flow cytometry; cells stimulated with thapsigargin and PMA;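 active = inhibition above about 55%, limit read from the data; inconclusive = no clear call, values can overlap the other calls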
MIN6 prolif: induces beta-cell replication in MIN6 cells; MIN6 cells proliferation, ATPlite luminescence, 48 h; cells starved in 0.2% serum; 100% = growth in 10% serum; proliferation, % at 10 µM; actives 0.29% (n = 330,000); AID 2380;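 active = compounds whose signal lies at least 3.5 SD above the mean of all wells on their plate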
SMARCA2 activ: increases SMARCA2 function in MMTV reporter cells. MG213 cells, MMTV-luciferase reporter, dexamethasone, overnight. actives 1% (n = 370,000). activation, % at 9.1 µM; in the data active = activation above about 7.8%
M18AAP inhibitor: PfM18AAP enzyme inhibition | recombinant PfM18AAP, H-Glu-NHMec fluorogenic cleavage | inhibition, % at 7.35 µM | actives 1.2% (n = 290,000);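 active = inhibition above the campaign mean inhibition over all tested compounds plus 3 SD, cut at about 28% in these data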
ALR inh: human ALR oxidase inhibition via reduced H2O2. inhibition, % (concentration not given with the values). actives 3.8% (n = 290,000). purified ALR, DTT oxidation, H2O2 HRP-luminol luminescence;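 active = mean replicate inhibition above about 79%, with every replicate also reaching it, limit read from the data; inconclusive = only one of the two criteria met; inactive = mean below limit and not every replicate reaching it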
Target sequence (P55789 whole entry, looked up): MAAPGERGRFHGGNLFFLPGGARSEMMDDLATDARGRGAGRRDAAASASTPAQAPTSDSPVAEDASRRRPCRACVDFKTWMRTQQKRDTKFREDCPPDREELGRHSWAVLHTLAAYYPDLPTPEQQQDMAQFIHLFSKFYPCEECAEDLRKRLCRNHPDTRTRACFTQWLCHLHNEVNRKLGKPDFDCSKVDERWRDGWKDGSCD
JMJD2C inh: blocks human GASC-1 demethylase activity; Q9H3R0; GST-JMJD2C(1-420) H3K9me3 demethylation, DELFIA europium; inhibition, % at 2.35 µM; actives 0.069% (n = 330,000); AID 2099;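 active = more than half of a compound's replicate wells show inhibition beyond 50%, single wells judged on their own value; inconclusive = some, but no more than half, of replicates pass 50% inhibition; inactive = no replicate passes 50% inhibition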;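 note: signal counts dimethyl H3K9 product captured on neutravidin plate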
Target sequence (Q9H3R0 1-420 limits assumed): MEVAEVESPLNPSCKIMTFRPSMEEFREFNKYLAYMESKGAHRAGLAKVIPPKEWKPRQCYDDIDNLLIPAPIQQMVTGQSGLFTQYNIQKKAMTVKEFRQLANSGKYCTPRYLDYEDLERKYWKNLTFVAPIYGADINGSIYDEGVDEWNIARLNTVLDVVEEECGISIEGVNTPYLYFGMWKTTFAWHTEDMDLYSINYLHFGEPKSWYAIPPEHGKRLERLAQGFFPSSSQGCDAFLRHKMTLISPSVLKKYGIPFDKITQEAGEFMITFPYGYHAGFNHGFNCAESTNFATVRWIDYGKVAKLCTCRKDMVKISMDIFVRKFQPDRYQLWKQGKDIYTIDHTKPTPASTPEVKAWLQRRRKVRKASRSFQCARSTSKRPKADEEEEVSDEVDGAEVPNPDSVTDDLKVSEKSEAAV
A number is an active result; . = inactive; ? = inconclusive; / = not tested or not shown.

SMILES	Granule exo inh	MIN6 prolif	SMARCA2 activ	M18AAP inhibitor	ALR inh	JMJD2C inh
O=c1[nH]c2ccc(S(=O)(=O)N3CCCC3)cc2o1	/	/	.	/	/	/
CCCCCCCCN1[C@@H](CC(=O)O)c2cc(C(F)(F)F)ccc2S1(=O)=O	.	.	.	/	98	.
Cc1occc1C(=O)NNC(=S)Nc1cccc([N+](=O)[O-])c1	.	.	.	.	98	.
Cc1ccc(-c2nc(CSCC(=O)N3CCOCC3)c(C)o2)cc1	.	.	.	.	99	.
O=c1[nH]c(CCl)nc2cc(-c3ccc(F)cc3)sc12	.	.	.	.	.	.
COC(=O)C1=C(C)N(Cc2ccccc2C(F)(F)F)C(=NCc2ccccc2)NC1c1ccc(C(F)(F)F)cc1 (configuration not stated)	/	/	.	/	/	/
CCN(CC)c1ccc(C=NN2CCCCCC2)cc1	.	/	.	/	/	/
Cc1cc2nc3ccc(N(C)C)cc3nc2cc1N	.	.	.	/	92.2	.
COc1ccc(C(=O)c2ccccc2Cl)cc1	.	.	.	.	.	.
Clc1cccc(C2Nc3cccc4cccc(c34)N2)c1	.	.	.	31.8	.	.
CCOC(=O)c1ccc(CC(=O)c2oc3cc(O)ccc3c2C)o1	.	.	.	.	90.4	.
Cc1ccccc1N(C)C(=O)C1CCCN1S(=O)(=O)c1cccc2cccnc12 (configuration not stated)	/	/	.	/	/	/
COc1cccc(CNC(=O)[C@H]2CCCN2C(=O)[C@H]2CCCN2C(=O)c2ccc(F)cc2F)c1	/	/	.	/	/	/
Cc1cccc(CN2CCC(C(=O)Nc3cccc(-c4cscn4)c3)CC2)n1	.	.	.	.	.	.
C=CCn1c(COc2ccc(Cl)cc2)nnc1SCC(=O)c1ccc(-c2ccccc2)cc1	/	/	.	/	/	/
O=C(CCCc1c[nH]c2ccccc12)N1CCN(c2ccc(N3CCOCC3)nn2)CC1	.	.	.	.	90.0	.
Nc1nonc1NN=C1CCCCC1	.	.	.	30.7	.	.
Cn1c(-c2ccc(Br)cc2)cnc1NCc1cccnc1	.	.	.	.	.	.
C#CCNC(=O)C[C@H]1C(=O)N(Cc2ccc(OC)cc2)C2=CCCCC[C@@]21C(=O)OC	/	/	.	/	/	/
O=C(Nc1ccc(F)cc1)Nc1c(-c2ccc(C(F)(F)F)cc2)nc2ncccn12	/	/	.	/	/	/
COc1cc(SSc2cc(OC)cc([N+](=O)[O-])c2N)c(N)c([N+](=O)[O-])c1	.	.	.	30.8	.	.
CC(=O)OCC(C)n1[nH]c2ccccc2c1=O (configuration not stated)	.	/	.	/	/	/
O=C(NNC(=S)NC(=O)c1ccccc1[N+](=O)[O-])c1ccccc1	.	.	.	.	.	.
Cc1ccc(CNc2ccc(N3CCOCC3)cc2)cc1	.	.	.	.	99	.
O=C(NNC(=O)c1cccc([N+](=O)[O-])c1)c1ccncc1	.	.	.	.	.	.
SMILES	Granule exo inh	MIN6 prolif	SMARCA2 activ	M18AAP inhibitor	ALR inh	JMJD2C inh
C#CCNC(=O)C[C@H]1C[C@@]2(C(=O)OC)C(=C[C@H](C3CCCC3)O[C@@H]2C)N(Cc2cccc3ccccc23)C1=O	/	/	.	/	/	/
Cc1ccc(-c2nc(CS(=O)CC(=O)NCCCc3ccccc3)c(C)o2)cc1 (configuration not stated)	.	.	.	.	98	.
O=C(CSCc1ccc(Cl)cc1)NCCSCc1ccco1	.	.	.	.	.	.
COC(=O)/C=C1\N/C(=N\c2nc(C)cc(C)n2)N(c2ccccc2)C1=O	.	.	.	.	96.6	.
CC(C)(C)c1ccc(-c2nnc(SCC(=O)Nc3ccccc3-c3ccccc3)n2Cc2ccco2)cc1	/	/	.	/	/	/
CC(C)n1nnnc1C1c2ccccc2C(=O)N1CCOc1ccccc1 (configuration not stated)	.	/	.	/	/	/
O=C(NC1CCCCN(Cc2ccc(Cl)cc2)C1=O)c1cc(-c2ccccc2)no1 (configuration not stated)	/	/	.	/	/	/
O=C(O)Cc1ccc(C(=O)CSc2ccccc2)s1	.	.	.	.	98	.
CCCCC(=O)NNC(=S)NC(=O)c1cccc([N+](=O)[O-])c1	.	.	.	.	98	.
Cc1nc2ccccc2c(=O)n1CCc1ccc(O)cc1	.	.	.	.	96	.
Cc1ccc(Nc2nc(C(=O)N3CCC(C(=O)NCCN4CCOCC4)CC3)cs2)cc1	.	.	.	.	.	.
Cn1cc(CC(=O)Nc2ccc(Nc3cccnc3)c(Br)c2)c2ccccc21	/	/	.	/	/	/
O=C(O)c1cc(O)ccc1NC(=O)C(c1ccccc1)c1ccccc1	.	.	.	.	95	.
CCCCOCC1CN(CCCC)S(=O)(=O)c2c(cccc2N2CCCC2)O1 (configuration not stated)	/	/	.	/	/	/
COc1cc(OC)c2ccc(=O)oc2c1C(CCN1CCCC1)c1ccc(N(C)C)cc1 (configuration not stated)	.	.	.	/	98.3	.
CC(=O)Nc1ccc(SCc2ncc(-c3ccccc3)o2)cc1	.	.	.	.	99	.
CCOC(=O)[C@]12CCCC=C1N(CCc1ccc(Cl)cc1)C(=O)[C@@H]2CC(=O)NCCC(C)C	/	/	.	/	/	/
COc1cc(/C=C(\C#N)C(=O)NC(C)C)cc(Cl)c1O	.	.	.	.	97	.
COc1ccc(C(=O)NCCCNc2nc3cc(C)cc(C)c3cc2C#N)cc1	.	/	.	/	/	/
CCc1ccc2c(c1)/C(=C/C(=O)c1cccs1)C(=O)N2	104.4	.	.	.	.	.
COc1ccc(C(=O)C2(C(=O)Nc3cc(C)cc(C)c3)CC(c3ccccn3)=NO2)cc1 (configuration not stated)	/	/	.	/	/	/
CCNc1c2c3c(cccc3n(C)c1=O)C(=O)c1ccccc1-2	/	.	/	.	.	.
CSc1nc2ccc(Nc3nc(N4CCOCC4)nc(N4CCOCC4)n3)cc2s1	.	.	.	.	98	/
CCOC(=O)[C@@]12CN(C(=O)OC(C)(C)C)CC=C1N(Cc1ccc(OC)cc1)C(=O)[C@H]2CC(=O)NCc1cccc2ccccc12	/	/	.	/	/	/
COc1ccccc1N1CCN(C(c2cccs2)C(C)NC(=O)C(=O)N2CCOCC2)CC1 (configuration not stated)	.	.	.	.	88.7	.
CNC(=O)c1ccc(-c2sc3nc(N4CCOCC4)c4c(c3c2N)CC(C)(C)OC4)o1	.	.	.	.	99	.
CCSc1nnc(NC(=O)C2CCCN(S(=O)(=O)c3cnc[nH]3)C2)s1 (configuration not stated)	.	.	.	.	93	.

High-throughput results from PubChem.
